Screens (PubChem BioAssay)
ALOX12 inh: ALOX12 (human) lipoxygenase inhibition; P18054; purified 12hLO, xylenol orange hydroperoxide absorbance; Potency, µM (top dose mostly 108 µM), without a hit: at the top dose activity change, negative = inhibition, hits mostly inhibitors; 1.1% of 580,000 active; AID 1671190
Target sequence (P18054 whole entry, looked up): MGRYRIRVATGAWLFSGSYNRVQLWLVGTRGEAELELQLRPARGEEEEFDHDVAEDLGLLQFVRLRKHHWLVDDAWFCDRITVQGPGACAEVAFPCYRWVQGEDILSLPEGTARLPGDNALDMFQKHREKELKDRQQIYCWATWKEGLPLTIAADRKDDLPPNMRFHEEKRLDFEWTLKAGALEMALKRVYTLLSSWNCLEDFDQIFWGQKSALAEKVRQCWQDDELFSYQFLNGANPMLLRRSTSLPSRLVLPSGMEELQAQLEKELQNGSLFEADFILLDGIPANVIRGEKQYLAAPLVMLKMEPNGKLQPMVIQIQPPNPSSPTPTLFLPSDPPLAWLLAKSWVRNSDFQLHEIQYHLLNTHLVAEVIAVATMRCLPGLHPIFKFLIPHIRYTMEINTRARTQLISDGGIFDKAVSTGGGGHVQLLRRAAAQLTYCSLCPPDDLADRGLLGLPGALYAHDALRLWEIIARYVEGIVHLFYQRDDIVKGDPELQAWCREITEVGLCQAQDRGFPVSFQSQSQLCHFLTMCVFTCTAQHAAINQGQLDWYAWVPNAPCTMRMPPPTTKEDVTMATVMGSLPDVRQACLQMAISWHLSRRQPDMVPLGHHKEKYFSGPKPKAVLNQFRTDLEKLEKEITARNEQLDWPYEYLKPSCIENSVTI
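Purified human 12hLO at 150 nM in 25 mM Hepes, 0.01% Triton X-100, pH 7.0, preincubated 15 min at room temperature with compound. Reaction started with 40 uM arachidonic acid, 30 min at room temperature. Hydroperoxide measured by Fe-xylenol orange, 573/405 nm absorbance ratio.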
VDR inhibitor: blocks the human vitamin D receptor; P11473; 0.93% of 400,000 active; Potency, µM, for inactives: max response, negative = inhibition, actives largely listed as inhibitors; AID 504847; VDR-SRC2-3 peptide fluorescence polarization, 2 h
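Compounds are added to VDR with labelled SRC2-3 coactivator peptide and held 2 h at room temperature. Inhibition of the VDR–peptide interaction is then read as a change in fluorescence polarization.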
KAT2A inh: blocks human GCN5L2 histone acetyltransferase. GCN5L2 HAT assay, ThioGlo1 CoA-SH fluorescence. Q92830. 0.21% of 390,000 active. Potency, µM (highest dose often 58.9 µM), without a hit: top-dose activity change, negative = inhibition, most hits filed as inhibitors. AID 504327
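Free CoA generated was detected with ThioGlo1 (50uM) fluorescence at Ex340nm/Em540nm, read immediately and after 20 min at room temperature. Enzyme, 20 nM in HEPES pH 7.5 buffer, saw compounds 15 min before adding 75uM H3(1-25) peptide and 70uM acetyl-CoA.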
PLK1 PBD inh: blocks phosphopeptide binding to human PLK1 polo-box domain; P53350; Plk1 PBD binding of FITC phosphopeptide, fluorescence polarization; Potency, µM, for the others: max response, negative = inhibition, hits mostly inhibitors; 2.8% of 360,000 active; further: series mostly up to about 57 µM; nearly all actives have a fitted effect of over 65% in size
Active calls of the source: *; i = inactive; ? = inconclusive; / = no result given; [ ] = dose if it differs, or a comment. In the library only some 3% were active in any assay of this set; here they are far more common. The call rests on the fitted dose curve; in most records, active means well fitted curve in the direction sought with a large enough effect; inconclusive means small, poorly fitted or top-dose-only effect, or another doubt; inactive means no such curve, though single readings can be large; an effect the other way counts as inactive or inconclusive. On the % scale 0 is the no-effect control and ±100 the full control effect; potency means the concentration at half of the fitted maximal effect.

SMILES	ALOX12 inh	VDR inhibitor	KAT2A inh	PLK1 PBD inh
O=C1/C(=C2\C(=O)N(Cc3ccc(F)cc3)c3ccccc32)SC(=S)N1CCS(=O)(=O)O	?	?	1%	21µM*
N#Cc1nc(-c2ccccc2)oc1NCc1ccco1	-10%	2%	-13%	-1%
CCNC(=O)c1ccccc1SCC(=O)Nc1ccc(F)cc1	-9%	?	-4%	9.5µM*
CCCCn1c(=O)n(CC(=O)Nc2c(C)cccc2C)c(=O)c2c1ncn2CCC(C)C	5%	/	/	/
C#CCOCCOCCOCCNc1nc(N2CCOCC2)nc(N2CCN(C(=O)[C@H](Cc3cc4ccccc4[nH]3)n3cc([C@@H](N)Cc4ccc(O)cc4)nn3)CC2)n1	8%	-19%	-3%	27µM*
O=C(CN1C(=O)NC(c2ccc(Cl)cc2)C2=C1COC2=O)Nc1cc(F)cc(F)c1 (stereo unspecified)	11µM*	/	/	/
Cc1cc(SCC(=O)NC(=O)NC(C)(C)C)nc2ccccc12	-19%	/	/	/
Cc1cccc(N(CC(=O)Nc2ccc(F)cc2)S(C)(=O)=O)c1	-26%	5%	0%	-8%
COc1ccc(O)c(/C=N/c2sc(C)c(C)c2C#N)c1	?	-14%	-8%	30µM*
Cc1ccc(-c2nc3ccccc3[nH]2)cc1NC(=O)c1ccc2c(c1)OCO2	16%	-2%	4%	-7%
COC(=O)C1=C(C)N(C)C(=O)NC1c1ccccc1OC(F)F (stereo unspecified)	40%	/	/	/
O=c1[nH]c2c(s1)C(c1ccc(O)cc1)C1C3CCC(C3)C1S2 (stereo unspecified)	45µM*	-26%	-3%	?
S=C(NCCc1ccccc1)NC1CCCCCC1	?	-8%	5%	-11%
COc1ccc(/C=C/C(=O)c2cc(F)ccc2OC(=O)c2ccccc2)cc1OC	13%	40µM*	/	1%
COc1ccc(N2CSC3=C(C#N)C(c4cccs4)CC(=O)N3C2)cc1 (stereo unspecified)	0%	-9%	13µM*	-13%
CN(Cc1ccccc1C(F)(F)F)C(=O)Cc1ccccn1	70%[176 µM]	/	/	/
Oc1ccc(/C=N/N=C(c2ccccc2)c2ccccc2)c(O)c1O	40µM*	-27%	-25%	12µM*
CCOC(=O)c1cnn(-c2ccc(OC)cc2)c1C1CCN(C(=O)OC(C)(C)C)CC1	14µM*	-8%	-13%	/
COc1ccccc1CNC(=O)c1csc(NC2CC2)n1	-24%	/	/	/
O=C(O)c1cccc(CSc2nc(-c3ccccc3)cc(C(F)(F)F)n2)c1	-17%	-26%	3%	?
Cc1ccc(-n2nc(C)c(Sc3ccccc3[N+](=O)[O-])c2N)cc1	-22%	?	-8%	2.4µM*
CC(=O)N[C@H]1C[C@@H](c2nc(-c3ccccc3)no2)N(C)C1	-5%[176 µM]	/	/	/
O=C(COc1ccc([N+](=O)[O-])cc1)Nc1ccc2oc(-c3ccc(F)cc3)nc2c1	7.9µM*	/	/	/
Cc1ccc2cc3cc(C(=O)N4CC(C)CC(C)C4)oc3nc2c1 (stereo unspecified)	-21%	-3%	0%	13µM*
CNC(=O)NC(=O)CCN1CCOC(c2ccc(Br)cc2)C1 (stereo unspecified)	14%	/	/	/
SMILES	ALOX12 inh	VDR inhibitor	KAT2A inh	PLK1 PBD inh
O=C1Cc2cc(-c3csc(NC4CCCCC4)n3)cc3c2N1CCC3	11µM*	/	/	/
C/C=C\C=C\C(=O)Nc1cccc(C2=NOC3(C2)C[C@@H](C(N)=O)N(C(=O)C(c2ccccc2)c2ccccc2)C3)c1 (stereo partly specified)	8.9µM*	-22%	21%	-20%
CSC1=N/C(=C\C=C\c2ccco2)C(=O)S1	3.2µM*	/	/	/
CNc1nccc(N2CCC(CC(=O)NC3CCN(Cc4ccccc4)CC3)CC2)n1	41%	/	/	/
CC(C)(C)Cc1nnc(NC(=O)c2ccc([N+](=O)[O-])cc2)s1	11%	4%	-2%	-2%
COc1ccc(S(=O)(=O)N2CCc3ccccc32)cc1C(=O)N1CCN(c2ncccn2)CC1	40µM*	/	/	/
c1ccc(CNc2cc(-c3cc(N4CCCCC4)ncn3)c3cc[nH]c3n2)nc1	47%	/	/	/
CCOc1ccc(-c2nn[nH]n2)cc1	0%	?	-8%	27µM*
O=C(Nc1cccc(OCc2ccc(F)cc2)c1)c1ccncc1	32%	/	/	/
O=C(O)c1cccc(NC(=S)NC(=O)c2cccc(OCc3ccccc3)c2)c1	i	-3%	7%	-29%
COc1ccc(S(=O)(=O)Nc2cc(-c3c(O)ccc4ccccc34)c(O)c3ccccc23)cc1	8.6µM*	/	/	/
CC(=O)Nc1nc(=S)ss1	?	45µM*	-26%	24µM*
COC(=O)c1c(NC(=O)c2ccccc2[N+](=O)[O-])sc2c1CC(C)(C)NC2(C)C	-17%	-16%	0%	-6%
CCn1c(Oc2ccccc2)nc2c1c(=O)n(C)c(=O)n2C	0%	?	-7%	27µM*
CCOc1ccc(-n2c(=S)sc3c(=O)[nH]c(SCC(=O)N4CCC(C)CC4)nc32)cc1	45µM*	30%	-4%	?
COc1ccc(OC)c(C(C)NC(=O)CCc2c(C)c3ccc(OC)cc3oc2=O)c1 (stereo unspecified)	3%	/	/	/
O=C(NC(=S)Nc1cccc2c(O)cccc12)c1ccco1	?	-23%	-3%	24µM*
COc1ccc(/C=N/n2cncn2)cc1COc1ccc(NC(C)=O)cc1	32%	?	-19%	27µM*
COC(=O)c1c(-c2cccs2)csc1NC(=O)COc1c(C)ccc(C)c1C	-17%	22µM*	?	/
NC(=O)C1CCN(C2=C(Cl)C(=O)c3ccccc3C2=O)CC1	-17%	?	-15%	27µM*
Cc1cc(C)n(-c2nc3ccccc3c(=O)n2OCCOc2ccccc2)n1	0%	-13%	-3%	3.4µM*
N#CC(Cc1cccnc1)C(=O)Nc1ccccc1Cl (stereo unspecified)	31%	/	/	/
COc1cc(Nc2c(C#N)cnc3c(OC)cccc23)cc(OC)c1OC	3.2µM*	/	/	/
C[N+](C)(C)CCSSCC[N+](C)(C)C	4µM*	/	/	/
CCOc1ccc(C(=O)CCN2CCCCC2)cc1	306%	?	0%	?
SMILES	ALOX12 inh	VDR inhibitor	KAT2A inh	PLK1 PBD inh
COc1ccc(NC(=O)CN2C(=O)CSC(C)C2=O)cc1 (stereo unspecified)	-9%	-29%	12%	21µM*
O=C1NC(c2cccc3ccccc23)Nc2ccccc21 (stereo unspecified)	?	12%	/	-7%
CCc1n[nH]c2c1/C(=N\O)CC(C)(C)C2	-7%	11%	-1%	1%
O=C(Nc1ccccc1)Nc1cccc(C(F)(F)F)c1	-5%	9%	-8%	-6%
CC1CCN(C(=S)NCCc2ccccc2)CC1	4%	3%	1%	-3%
COc1c(Cl)cc(C(=O)N2CCN(Cc3cc(=O)n4ccsc4n3)CC2)cc1Cl	1%	/	/	/
Cc1cc(C)c2c(c1)NC(C(=O)O)C1CC=CC21 (stereo unspecified)	7.9µM*	57%	28µM*	3µM*
CCc1[nH]c(=O)c(C#N)c2c1CCCC2	-3%	-5%	3%	-9%
COc1ccc2c3c(ccc2c1)C(=O)/C(=C/O)CC3	25µM*	-29%	/	4.2µM*
CC1=C[C@@H](CNC(=O)c2ccc(C#N)cc2)[C@H](C(C)C)C[C@H]1CC(=O)NCCN(C)C	12%[176 µM]	/	/	/
OC1CN=C2CCCc3c2n(c2ccc(Cl)cc32)C1 (stereo unspecified)	-29%	-9%	1%	-29%
Cc1nc2nc3ccn(CCN(C)C)c(=O)c3c(-c3ccccc3)n2n1	-21%	/	/	/
Cc1ccccc1C(=O)Oc1ccc(Br)cc1C(=S)N1CCCC1	0%	-1%	-3%	-18%
